Assay [1] in a line: anti-His antibody binders, primary screen, artefact control for SMM control protein annotation, biochemical, small-molecule microarray, 635 nm fluorescence (AID 1128).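 Note: score merges feature fluorescence with signal-to-noise for each printed compound spot.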 The following applies: anti-His Alexa647 antibody binding, higher = more signal.
The test system of assay [2] is Human papillomavirus type 1a E7 protein (residues 1-88). The assay can be described thus: HPV1a E7 small-molecule binders, primary screen, biochemical, small-molecule microarray, residues 1-88, 635 nm (AID 1129). The following applies: small-molecule microarray binding, fluorescence 635 nm; higher = more signal.
The target of assay [3] is Focal adhesion kinase 1 (Homo sapiens) (UniProt Q05397). The assay can be described thus: small-molecule microarray binders of FAK, primary screen, biochemical, 635/667 nm fluorescence, BSA, DTT (AID 1130).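 Note: composite of spot emission at 667 nm and signal to noise over triplicate slides.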 Particulars: PTK2 binding, 635 nm fluorescence, higher = more signal.
Sequence of Focal adhesion kinase 1 (Homo sapiens) (Q05397 whole entry, looked up): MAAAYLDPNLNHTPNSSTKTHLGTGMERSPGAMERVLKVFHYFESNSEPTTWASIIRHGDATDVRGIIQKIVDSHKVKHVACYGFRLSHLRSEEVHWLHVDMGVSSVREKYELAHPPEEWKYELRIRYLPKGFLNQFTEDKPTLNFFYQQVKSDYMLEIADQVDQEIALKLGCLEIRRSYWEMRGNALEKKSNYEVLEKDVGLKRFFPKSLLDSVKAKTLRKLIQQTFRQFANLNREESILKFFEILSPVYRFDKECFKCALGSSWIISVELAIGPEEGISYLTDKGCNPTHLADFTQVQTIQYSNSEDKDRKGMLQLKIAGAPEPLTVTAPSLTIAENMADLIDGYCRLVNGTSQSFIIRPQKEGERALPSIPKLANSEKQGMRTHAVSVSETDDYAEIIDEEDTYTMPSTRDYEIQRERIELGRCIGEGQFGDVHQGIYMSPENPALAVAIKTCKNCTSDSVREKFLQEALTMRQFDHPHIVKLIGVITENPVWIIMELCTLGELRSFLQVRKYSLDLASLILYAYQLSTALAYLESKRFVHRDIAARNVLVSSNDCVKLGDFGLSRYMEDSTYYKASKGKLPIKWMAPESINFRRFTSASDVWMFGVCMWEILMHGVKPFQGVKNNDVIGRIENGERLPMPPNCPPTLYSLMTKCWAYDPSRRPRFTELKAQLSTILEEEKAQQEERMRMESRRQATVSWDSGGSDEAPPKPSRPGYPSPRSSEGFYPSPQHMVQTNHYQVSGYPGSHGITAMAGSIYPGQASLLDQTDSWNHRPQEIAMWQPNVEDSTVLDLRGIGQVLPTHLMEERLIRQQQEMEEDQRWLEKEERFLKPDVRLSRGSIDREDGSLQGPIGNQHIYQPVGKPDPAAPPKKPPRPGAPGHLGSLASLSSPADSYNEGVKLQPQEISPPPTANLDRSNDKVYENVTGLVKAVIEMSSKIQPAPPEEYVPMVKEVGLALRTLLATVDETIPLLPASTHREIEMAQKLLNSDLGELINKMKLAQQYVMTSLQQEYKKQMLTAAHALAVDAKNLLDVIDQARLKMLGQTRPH
Assay [4] relates to Fibrinogen (Alexa647-labelled). The assay can be described thus: fibrinogen binders on compound microarrays, profiling panel, artefact control for SMM control-protein annotation, biochemical, small-molecule microarray, 635/667 nm fluorescence (AID 1131).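 Note: z-score merges 667 nm fluorescence with per-spot signal-to-noise over triplicate slides.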 Particulars: fibrinogen-A647 binding fluorescence, higher = more signal.
The target in assay [5] is Follistatin (Homo sapiens) (UniProt P19883). In words: follistatin binders on small-molecule microarrays, primary screen, biochemical, small-molecule microarray, 635/667 nm fluorescence (AID 1132). Particulars: FST binding, 635 nm fluorescence, higher = more signal.
Sequence of Follistatin (Homo sapiens) (P19883 whole entry, looked up): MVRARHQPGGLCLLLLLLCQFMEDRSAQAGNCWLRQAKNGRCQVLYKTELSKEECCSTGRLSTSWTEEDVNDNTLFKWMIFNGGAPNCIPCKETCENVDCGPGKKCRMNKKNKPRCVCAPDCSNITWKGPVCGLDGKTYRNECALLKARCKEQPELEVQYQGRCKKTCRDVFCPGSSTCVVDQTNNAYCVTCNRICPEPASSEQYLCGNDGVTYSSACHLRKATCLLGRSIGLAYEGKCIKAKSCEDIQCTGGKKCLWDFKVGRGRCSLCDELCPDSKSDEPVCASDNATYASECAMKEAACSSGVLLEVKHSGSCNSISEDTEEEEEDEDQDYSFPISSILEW
In assay [6] the target is Fibroblast growth factor 2 (Homo sapiens) (UniProt P09038). The assay can be described thus: FGF2 binders on small-molecule microarrays, primary screen, biochemical, small-molecule microarray, 635/667 nm fluorescence (AID 1133). The following applies: small-molecule microarray binding, FGF2, fluorescence 635/667; higher = more signal.
Sequence of Fibroblast growth factor 2 (Homo sapiens) (P09038 whole entry, looked up): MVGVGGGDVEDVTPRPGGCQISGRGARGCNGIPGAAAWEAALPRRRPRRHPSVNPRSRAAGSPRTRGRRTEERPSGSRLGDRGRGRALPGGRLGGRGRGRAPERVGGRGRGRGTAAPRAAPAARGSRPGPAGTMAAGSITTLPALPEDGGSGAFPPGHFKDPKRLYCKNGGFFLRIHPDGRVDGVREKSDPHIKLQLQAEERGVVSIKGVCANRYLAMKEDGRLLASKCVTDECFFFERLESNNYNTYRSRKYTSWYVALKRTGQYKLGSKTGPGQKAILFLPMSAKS
A short description of assay [7]: mitochondrial membrane potential change in A549 cells, profiling panel, cell-based, JC-1 fluorescence, basal, 24 h, 100 nL (AID 1138).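 Note: A549 lung adenocarcinoma cells under basal conditions with no added stimulus; test concentration not given here.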 Particulars: higher = more signal.
Another assay relates to Lefty1. In words: Lefty1 binders on small-molecule microarrays, primary screen, biochemical, small-molecule microarray, 635/667 nm fluorescence (AID 1139). Particulars: small-molecule microarray binding, fluorescence 635/667; higher = more signal.
For assay [8], the system named is wheat germ agglutinin (Triticum aestivum), Alexa647-labelled. In words: wheat germ agglutinin binders on compound microarrays, profiling panel, artefact control for SMM control-protein annotation, biochemical, small-molecule microarray, 635/667 nm fluorescence (AID 1140).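 Note: score merges 667 nm feature emission with signal to noise over triplicate slides.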 Particulars: WGA-A647 binding, 635 nm fluorescence, higher = more signal.
Assay [9] concerns the target Luciferin 4-monooxygenase (Photinus pyralis) (UniProt P08659). The assay can be described thus: firefly luciferase enzyme inhibitors, primary screen, biochemical, luminescence, purified enzyme, 2006 set (AID 1141).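 Note: cell-free assay with purified firefly luciferase at 100 ng per well in PBS; test concentration not given here.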 The following applies: SteadyGlo luminescence, 30 min, higher = more signal, called active from +8 up or from −8 down.
Assay [10] has as its system Wnt5a (protein binding on small-molecule microarray). In words: Wnt5a binders on small-molecule microarray, primary screen, biophysical, 635/667 nm fluorescence (AID 1142).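 Note: fluorescence read at 667 nm with signal to noise per printed feature.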 The following applies: 635 nm fluorescence, higher = more signal.
The nature of assay [11]: cell viability in Huh7 cells, primary screen, cytotoxicity control for HCV replication inhibitor project, CellTiter-Glo luminescence, basal, 48 h (AID 1143).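 Note: Huh7 hepatoma cells carrying a hepatitis C replication reporter with no stimulus; test concentration not given here.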 The following applies: Huh7 HCV replicon, higher = more signal, called active from +8 up or from −8 down.
A short description of assay [12]: P. aeruginosa biofilm formation inhibitors, primary screen, PAO1 strain, BacTiter-Glo luminescence, LB-PBS (AID 1144). Particulars: 12 h, higher = more signal.
Assay [13] is described as follows: CREB reporter modulators without forskolin, primary screen, cell-based, PC12, CRE-LacZ reporter, unstimulated (AID 1145). The following applies: no forskolin, luminescence, 4.5 h, higher = more signal, called active from +8 up or from −8 down.
Assay [14] is described as follows: CREB reporter modulators under forskolin, primary screen, cell-based, PC12, CRE-LacZ reporter, forskolin-stimulated (AID 1146).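 Note: PC12 cells with 6xCRE LacZ reporter stimulated by forskolin 10 µM; beta-galactosidase reporter signal reflecting CREB driven transcription.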 The following applies: luminescence, 4.5 h, higher = more signal, called active from +8 up or from −8 down.
Assay [15] concerns the target Streptavidin (Streptomyces avidinii) (UniProt P22629). The assay can be described thus: streptavidin binders on small-molecule microarray, primary screen, artefact control for SMM compound annotation, biophysical, 635/667 nm fluorescence (AID 1147).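 Note: signal reflects streptavidin binding to arrayed compounds as a control protein.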 Particulars: streptavidin binding, higher = more signal.
Assay [16] can be described thus: small-molecule binders of probe aInhba, primary screen, biochemical, small-molecule microarray, 635/667 nm fluorescence (AID 1148).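 Note: score merges 667nm spot fluorescence with signal-to-noise for antibody binding to printed compounds.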 The following applies: higher = more signal.
Assay [17] addresses Torsin-1A (Homo sapiens) (UniProt O14656). In words: torsin A binders from cell lysate, primary screen, small-molecule microarray, wild-type, 635/667 nm (AID 1149). The following applies: COS7 hTOR1A-WT lysate, 635 nm fluorescence, higher = more signal.
For assay [18] the target is unchanged. In words: small-molecule binders of mutant TOR1A in lysate, primary screen, cell lysate, small-molecule microarray, COS7 lysate, 635/667 nm fluorescence (AID 1150).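 Note: score pools 667 nm emission and signal to noise measuring lysate protein binding.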 The following applies: COS7 hTOR1A mutant lysate, 635 nm fluorescence, higher = more signal.
Assay [19] has as its system Sonic hedgehog protein (Shh). In words: small-molecule binders of Shh protein, primary screen, biochemical, small-molecule microarray, 635/667 nm fluorescence (AID 1151).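 Note: Shh protein binding to compounds spotted on small-molecule microarray slides; score combines spot fluorescence intensity with signal-to-noise across triplicate slides.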 Particulars: small-molecule microarray binding, 635 nm fluorescence; higher = more signal.

Active and inactive are the calls of the source. Unless noted, the rule behind the calls is not given here.

Sequence of Luciferin 4-monooxygenase (Photinus pyralis) (P08659 whole entry, looked up): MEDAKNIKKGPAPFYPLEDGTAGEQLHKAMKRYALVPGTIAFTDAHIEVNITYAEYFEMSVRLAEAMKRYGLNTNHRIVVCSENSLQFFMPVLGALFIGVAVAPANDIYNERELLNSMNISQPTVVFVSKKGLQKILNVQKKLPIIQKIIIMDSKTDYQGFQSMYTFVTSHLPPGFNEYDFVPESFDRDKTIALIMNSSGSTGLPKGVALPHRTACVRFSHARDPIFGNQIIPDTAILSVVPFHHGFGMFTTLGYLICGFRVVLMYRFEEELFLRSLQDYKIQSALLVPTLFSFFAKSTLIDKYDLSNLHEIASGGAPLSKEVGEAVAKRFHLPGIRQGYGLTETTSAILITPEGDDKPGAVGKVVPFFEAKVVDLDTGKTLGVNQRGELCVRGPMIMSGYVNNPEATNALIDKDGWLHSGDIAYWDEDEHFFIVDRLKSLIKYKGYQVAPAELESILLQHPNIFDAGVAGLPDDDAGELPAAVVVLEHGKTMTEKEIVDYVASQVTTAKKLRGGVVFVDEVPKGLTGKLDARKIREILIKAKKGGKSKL
Sequence of Torsin-1A (Homo sapiens) (O14656 whole entry, looked up): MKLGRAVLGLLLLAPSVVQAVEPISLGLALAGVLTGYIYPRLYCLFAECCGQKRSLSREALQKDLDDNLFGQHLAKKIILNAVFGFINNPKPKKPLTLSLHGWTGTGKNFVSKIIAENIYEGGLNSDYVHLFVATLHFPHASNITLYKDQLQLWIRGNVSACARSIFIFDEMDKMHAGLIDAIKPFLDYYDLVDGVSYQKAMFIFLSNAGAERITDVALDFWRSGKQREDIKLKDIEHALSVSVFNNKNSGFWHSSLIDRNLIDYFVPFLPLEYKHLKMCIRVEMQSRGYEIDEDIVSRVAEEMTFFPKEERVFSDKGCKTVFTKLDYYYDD
Sequence of Streptavidin (Streptomyces avidinii) (P22629 whole entry, looked up): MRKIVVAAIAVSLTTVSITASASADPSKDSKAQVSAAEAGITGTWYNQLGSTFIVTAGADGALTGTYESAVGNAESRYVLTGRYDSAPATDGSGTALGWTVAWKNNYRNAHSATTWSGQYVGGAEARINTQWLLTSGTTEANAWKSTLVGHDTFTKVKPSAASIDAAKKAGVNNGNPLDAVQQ

Consider `Cc1ccc(S[C@]2(C(=O)NCC(C)C)CC(=O)N(Cc3cc(C(F)(F)F)cc(C(F)(F)F)c3)[C@@H]2c2ccc(CO)cc2)cc1`, for which the composite z-score is 0.63 in [1]; -0.8 in [2]; -0.261 in assay [3]; -0.529 in [4]; -0.0643 in [5]; -0.205 in [6]. The composite z-score in the assay on Lefty1 was -0.866; in assay [8] it was -0.262; in assay [10] it was 0.226; in assay [15], -0.342; in assay [16], 0.652; with Torsin-1A (Homo sapiens) [17], 0.234. The composite z-score with Torsin-1A (Homo sapiens) [18] was found to be 0.118; in assay [19] it was 0.391. Further, the z-score in assay [7] is -0.587; in [9], 0.111 (inactive); in assay [11], 0.52 (inactive); in [12] it was -0.846 (inactive); in [13] it was -0.0781 (inactive); in assay [14] it was 1.02 (inactive).

For `COCCCNC(=O)[C@]1(Cc2ccccc2)N=C(c2ccc(OCCCO)cc2)O[C@@H]1c1ccccc1CN=[N+]=[N-]`, the composite z-score in [1] was 2.51; in assay [2], 1.14; in [3] it was 0.802; in assay [4], 0.957; in [5], 1.31; in assay [6], 1.46. For the same compound, the composite z-score in the assay with Lefty1 is -0.0031; in assay [8] it was 0.963; in assay [10] it was 0.703; in [15], 1.31; in [16] it was 0.491; with Torsin-1A (Homo sapiens) [17] it was 0.52. For the same compound, the composite z-score with Torsin-1A (Homo sapiens) [18] was 0.82; in assay [19] it was -0.147. Also, the z-score in assay [7] was 1.16; in assay [9] it was -0.932 (inactive); in assay [11], -3.68 (inactive); in [12] it was -0.0105 (inactive); in assay [13], -0.09 (inactive); in assay [14] it was -1.03 (inactive).

For the compound `O=C1OCCC=C[C@H]2OC34C=CCN(CCN5CCOCC5)C(=O)[C@H]3N(CCCCCO)C(=O)[C@@H]4C12` (stereo not given in full), the composite z-score in assay [1] was -0.166; in assay [2], 0.56; in [3], 0.398; in assay [4], 0.709; in assay [5], -0.211; in assay [6] it was -0.363. The composite z-score is -0.301 with Lefty1; 0.615 in assay [8]; -0.135 in assay [10]; 1.38 in [15]; -0.253 in assay [16]; 1.14 in the assay with Torsin-1A (Homo sapiens) [17]. In addition, the figures for the composite z-score (with Torsin-1A (Homo sapiens) [18]; in assay [19]) were 1.52 and 0.139, respectively. Besides, the z-score is 0.791 in assay [7]; -0.956 (inactive) in assay [9]; 0.201 (inactive) in assay [11]; -0.199 (inactive) in assay [12]; 1.14 (inactive) in assay [13]; 0.25 (inactive) in [14].

As to `COc1ccc([C@H]2C[C@H]3C(I)=C[C@@H]2C(=O)[C@]32CO2)cc1`, the composite z-score is -0.608 in assay [1]; -0.658 in [2]; -0.449 in assay [3]; -0.193 in assay [4]; 0.762 in assay [5]; 1.14 in assay [6]. The composite z-score with Lefty1 was 0.983; in assay [8], 0.24; in assay [10] it was -0.149; in assay [15] it was 1.25; in assay [16] it was -0.152; with Torsin-1A (Homo sapiens) [17], -0.067. For the same compound, the composite z-score was -0.126 in the assay with Torsin-1A (Homo sapiens) [18] and 0.817 in assay [19]. Also, the z-score is 1.1 in [7]; -0.303 (inactive) in [9]; -0.307 (inactive) in assay [11]; -0.125 (inactive) in [12]; 5.38 (inactive) in assay [13]; -1.6 (inactive) in [14].

Regarding `C=C(/C(=C/C[C@H](OC(=O)c1ccncc1)c1ccc(OCCO)cc1)c1cc(C(=O)OC)ccc1OC)C(C)C`, the composite z-score in [1] stood at 0.785; in [2], 1; in assay [3], 0.359; in assay [4], 0.821; in assay [5], 0.789; in assay [6], 0.494. The composite z-score with Lefty1 is 0.546; in assay [8] it was 0.681; in assay [10] it was -0.0134; in assay [15] it was 1.23; in assay [16], -0.016; in the assay with Torsin-1A (Homo sapiens) [17], -0.511. Further, the composite z-score with Torsin-1A (Homo sapiens) [18] amounted to 0.284; in [19], 0.711. Further, the z-score was -0.228 in assay [7]; -0.357 (inactive) in assay [9]; -3.91 (inactive) in assay [11]; -0.518 (inactive) in assay [12]; 3.9 (inactive) in [13]; -0.359 (inactive) in assay [14].

For the origin of these results see PubChem BioAssay.
